{"source": "paper PMC7819943", "about": "“Rice protein-binding microarrays: a tool to detect cis-acting elements near promoter regions in rice”", "note": "Over roughly 35,000 sequences, “fluorescence intensity (a.u.)” has its median near 10,000; the highest 2% begin near 52,000. Shown is part of a subset that was picked to be rich in the highest values."}
{"target": "T1, OsWOX13 (Oryza sativa, UniProt Q5QMM3 1-267)", "T1 sequence": "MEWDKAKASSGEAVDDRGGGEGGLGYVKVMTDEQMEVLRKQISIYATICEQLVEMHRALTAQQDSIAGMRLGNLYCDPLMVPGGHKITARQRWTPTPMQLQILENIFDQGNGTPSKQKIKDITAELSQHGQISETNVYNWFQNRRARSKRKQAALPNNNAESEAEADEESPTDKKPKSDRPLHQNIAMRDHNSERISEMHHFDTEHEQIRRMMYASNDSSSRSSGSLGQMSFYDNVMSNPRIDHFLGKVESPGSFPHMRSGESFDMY", "experiment": "protein-binding microarray (RPBM); PBS, 2% BSA, 51.3 ng/ul salmon testes DNA, 50 uM zinc acetate, 200 nM TF, 25 C, 1 h; high values mean tight binding", "conditions": "protein: recombinant; tags: N-terminal polyhistidine and DsRed monomer fusion (pET32a); label: CyDye5-dUTP incorporated in the synthesized complementary strand; 3' TTTTT single-stranded linker to array surface; dsDNA, one strand shown", "summary_of_the_method": "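Binding signal is reported as fluorescence intensity per feature (arbitrary units) from an Axon 4000B scanner. Incubation used 200 nM of each Ni–NTA-purified, N-terminally polyhistidine- and DsRed-fused transcription factor from E. coli BL21-CodonPlus on a double-stranded custom Agilent array for 1 h at 25 °C, with 50 µM zinc acetate in the buffer, followed by washing.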"}
{"sequence": "TTGCTAAATTGTTGTCTTGGTTGATATTTTAGATTTCTTGCGGAGTCACCTAGTGCAG", "binding signal": "10000 fluorescence intensity (a.u.)"}
{"sequence": "AGAGTTCTGATTGAATTTGAACAGAAGCGGTGCTTTTGGACGGAGTCACCTAGTGCAG", "binding signal": "38800 fluorescence intensity (a.u.)"}
{"sequence": "GTAAATTGGCATTGGTTTGATTTATGTTTGCAATGCAGCGCGGAGTCACCTAGTGCAG", "binding signal": "58200 fluorescence intensity (a.u.)"}
{"sequence": "TCTGATTGACGGTGTTTGCAAGCAGAGTTCCTCTTCTTGGCGGAGTCACCTAGTGCAG", "binding signal": "61500 fluorescence intensity (a.u.)"}
{"sequence": "AGGCACGGATTGATGCATTAATTTGGTTGCAATGTAGATGCGGAGTCACCTAGTGCAG", "binding signal": "37500 fluorescence intensity (a.u.)"}
{"sequence": "TTTTACATGATTGGATGACAAAGCCTATTTCGTTTTGTTGCGGAGTCACCTAGTGCAG", "binding signal": "53100 fluorescence intensity (a.u.)"}
{"sequence": "TCTTGATTGGTTGTTTTGGTTTGTTTCTTATTTATGTTTGCGGAGTCACCTAGTGCAG", "binding signal": "54100 fluorescence intensity (a.u.)"}
{"sequence": "TTAATTATTTTGCTGACATGATTTGTTTTCATTTCGTTGACGGAGTCACCTAGTGCAG", "binding signal": "24100 fluorescence intensity (a.u.)"}
{"sequence": "CTTGTCTTATTTGATTGTTGCATTTACATTTATGCAATTTCGGAGTCACCTAGTGCAG", "binding signal": "9350 fluorescence intensity (a.u.)"}
{"sequence": "CCCTTGTTTCTGTTTTGATTGCAACCTAAGAGACTCTTGACGGAGTCACCTAGTGCAG", "binding signal": "6270 fluorescence intensity (a.u.)"}
{"sequence": "CCGATGTTTGATTGTTCGTTTTATTTGAAAGCCTTTTATGCGGAGTCACCTAGTGCAG", "binding signal": "20800 fluorescence intensity (a.u.)"}
{"sequence": "CATCTTTGACCGGTTAAATTAGATCCTGTTCTAGATGAGGCGGAGTCACCTAGTGCAG", "binding signal": "3480 fluorescence intensity (a.u.)"}
{"sequence": "GCTTTCAATAAAACTTCATTAATTGAGGCTAAAATGTTACCGGAGTCACCTAGTGCAG", "binding signal": "5100 fluorescence intensity (a.u.)"}
{"sequence": "AAATCATTAATAGTGCGTGATTAATTGAGTATTAATTATTCGGAGTCACCTAGTGCAG", "binding signal": "8480 fluorescence intensity (a.u.)"}
{"sequence": "TTAATTAGATGCTCATATAAATATGGTGAAACCTGCATGCCGGAGTCACCTAGTGCAG", "binding signal": "21500 fluorescence intensity (a.u.)"}
{"sequence": "GCTGCTCGGATTTGATTGATTGATTGATTGGCGGGTGGTCCGGAGTCACCTAGTGCAG", "binding signal": "64500 fluorescence intensity (a.u.)"}
{"sequence": "TGCTTGCTTGCTTGGTTTGATTGGTGGAGGTGGGAGGAGTCGGAGTCACCTAGTGCAG", "binding signal": "3920 fluorescence intensity (a.u.)"}
{"sequence": "AACCATGTTTGACTCAACATAATTAGTGCGACAAACCGCACGGAGTCACCTAGTGCAG", "binding signal": "4590 fluorescence intensity (a.u.)"}
{"sequence": "ACCCAAAATTAACTCTAAACTTAAGTTTCAAAATCTAAATCGGAGTCACCTAGTGCAG", "binding signal": "7640 fluorescence intensity (a.u.)"}
{"sequence": "TGTTGTGATTGGTTGAGAAATGTGGGTATGTGAGAAAATACGGAGTCACCTAGTGCAG", "binding signal": "15200 fluorescence intensity (a.u.)"}
{"sequence": "AATTCAAGCTCATCACTGATTTGATAAGACATTAAGATAGCGGAGTCACCTAGTGCAG", "binding signal": "4050 fluorescence intensity (a.u.)"}
{"sequence": "ACAATGATTGGGTCTTAAGATTTTCTTTAATTATTCGACGCGGAGTCACCTAGTGCAG", "binding signal": "58300 fluorescence intensity (a.u.)"}
{"sequence": "TAGATGAAATGGGTTGGGTTGATTTGGGTTGAAATATGATCGGAGTCACCTAGTGCAG", "binding signal": "6400 fluorescence intensity (a.u.)"}
{"sequence": "TAAGTTAAATAACTATTAATTGTGGCCTGTGCTCAGCCTTCGGAGTCACCTAGTGCAG", "binding signal": "9070 fluorescence intensity (a.u.)"}
{"sequence": "ATGGATGACTGTGATATGATATCTTACACATCAATGATAGCGGAGTCACCTAGTGCAG", "binding signal": "7720 fluorescence intensity (a.u.)"}
{"sequence": "TTGAGCACTAATTAATCATTAGGTGGCCTAATCAACAGCTCGGAGTCACCTAGTGCAG", "binding signal": "22000 fluorescence intensity (a.u.)"}
{"sequence": "TTATCGAACATACTAATTGACTCTCAGGGAGTCAAGGATCCGGAGTCACCTAGTGCAG", "binding signal": "7680 fluorescence intensity (a.u.)"}
{"sequence": "TTTGATTGTTTCCATTTGCAATTTCTAAATACGAACCTGCCGGAGTCACCTAGTGCAG", "binding signal": "57500 fluorescence intensity (a.u.)"}
{"sequence": "ATTCCAATTGATTTTAGTTAGTTTTCATACATAGTTAACACGGAGTCACCTAGTGCAG", "binding signal": "10900 fluorescence intensity (a.u.)"}
{"sequence": "TGTGTTAAACTATATAATTTTCTCTAAAACATAATGGTACCGGAGTCACCTAGTGCAG", "binding signal": "3720 fluorescence intensity (a.u.)"}
{"sequence": "CTGGAATGAGTGGTGGTTGATTGTTTAGTGTTTACTGTTCCGGAGTCACCTAGTGCAG", "binding signal": "18500 fluorescence intensity (a.u.)"}
{"sequence": "TTACTCGTCAATCCACCGATTACAGCTATCTCAAACGGAGCGGAGTCACCTAGTGCAG", "binding signal": "8630 fluorescence intensity (a.u.)"}
{"sequence": "TATTAAATTGGCTATAGGTGATTTGGAGCTAATAGTTAGCCGGAGTCACCTAGTGCAG", "binding signal": "24000 fluorescence intensity (a.u.)"}
{"sequence": "TCTGATTGCTGTTAGTTGTTGATGAGATGGAGATGGAGATCGGAGTCACCTAGTGCAG", "binding signal": "39900 fluorescence intensity (a.u.)"}
{"sequence": "AGTCATCAAAATTACGCATGTAATTAGTATATATAATTATCGGAGTCACCTAGTGCAG", "binding signal": "9910 fluorescence intensity (a.u.)"}
{"sequence": "TCTTTGATTGGTGGCGGTGTTGAATTGAATTGAATTGATCCGGAGTCACCTAGTGCAG", "binding signal": "46300 fluorescence intensity (a.u.)"}
{"sequence": "TTAATATAAAAGTAATTATTTAAATTGTAGAAACAATTTACGGAGTCACCTAGTGCAG", "binding signal": "5710 fluorescence intensity (a.u.)"}
{"sequence": "GCTGACAGGGACAATCGGATGGAGCAGAATGTCTGAACGTCGGAGTCACCTAGTGCAG", "binding signal": "11000 fluorescence intensity (a.u.)"}
{"sequence": "TAATACTTAATTAATTATATGCTAAATGCTTCTTCGTTTTCGGAGTCACCTAGTGCAG", "binding signal": "27300 fluorescence intensity (a.u.)"}
{"sequence": "TTGATTGACTAAACTGTCACGTCAGCGTCATATTGACGAACGGAGTCACCTAGTGCAG", "binding signal": "54900 fluorescence intensity (a.u.)"}
{"sequence": "TGCTAATAAATCTTGATTTGTTTCACATAGAAGCTGCATCCGGAGTCACCTAGTGCAG", "binding signal": "26400 fluorescence intensity (a.u.)"}
{"sequence": "TCAAAATTGGAAGTTTTGTTGAAATTGAAACAATGTGATGCGGAGTCACCTAGTGCAG", "binding signal": "19500 fluorescence intensity (a.u.)"}
